From PubChem BioAssay AID1259343 (VanderVen Lab, College of Veterinary Medicine, Cornell …, 2017)
The campaign covered roughly 6,200 compounds. About 2,900 (47%) were called active. No stated cut-off is given here; in the data, active means inhibition above about 50%; inactive means the rest. So high a share suggests a set chosen from earlier hits. Some of the results follow.

assay: Mycobacterium tuberculosis growth inhibition, primary screen (AID 1259343); conditions: inhibition: at 10 µM, active compounds read high; outcome: 10 uM

Structure (SMILES) | inhibition
OCC1(Cc2ccccc2Cl)CCN(CC#Cc2ccccc2)CC1 | 83.9% (active)
COC(=O)c1cc(-c2ccc3c(c2)CC(C)O3)on1 (stereo not given) | 45.8% (inactive)
CCOC(=O)C1(Cc2ccc(Cl)cc2)CCN(C(=O)Nc2ccc(Cl)cc2C)CC1 | 1.06% (inactive)
Cn1ccc(C(=O)Nc2ccccc2N2CCc3sccc3C2)cc1=O | 63.6% (active)
CC(=O)Nc1ccc(Sc2ncnc3sccc23)cc1 | 0.26% (inactive)
CSc1nc2ccc(N=Cc3ccc4ncccc4c3)cc2s1 | -22.5% (inactive)
N#Cc1ccccc1-c1ccc(COc2coc(CN3CCN(C(=O)c4ccc([N+](=O)[O-])o4)CC3)cc2=O)cc1 | 102% (active)
CC1CCN(C(=S)NC2CC3CCC2C3)CC1 (stereo not given) | 67.5% (active)
Nc1ccc(Cl)c(-c2nc3cc(Cl)ccc3o2)c1 | 30% (inactive)
COc1cccc(Oc2ncc(C(N)=O)cc2Cl)c1 | 68.9% (active)
CCCc1cnc(-c2cnc3ccccc3c2)nc1 | 15.5% (inactive)
COc1cccc(Nc2nc(C(N)Cc3ccc(Cl)cc3)cs2)n1 (stereo not given) | 80.4% (active)
CC(C)C(C)CNC(=O)N1CCN(c2ccc(Cl)cn2)CC1 (stereo not given) | 63.1% (active)
c1cc(NC2CCCCCCC2)cc(-n2ccnc2)c1 | 56% (active)
CN(CCOc1ccccc1)C(=O)c1cc(COc2c(F)cccc2F)on1 | 84.2% (active)
CCc1cc(=O)[nH]c(-n2nc(C)cc2NC(=O)C(c2ccccc2)c2ccccc2)n1 | 100% (active)
CN(C)c1ccccc1NC(=O)c1ccccc1OC(F)F | 23.1% (inactive)
CC(Cn1cccn1)NC(=O)c1ccc(Br)o1 (stereo not given) | 22.1% (inactive)
c1ccc(-c2noc(CCCc3c[nH]c4ccccc34)n2)cc1 | 71.6% (active)
Cc1cc(NCCOCCO)n2ncc(-c3ccc(Cl)cc3)c2n1 | -5.37% (inactive)
CCOc1ccc(N=Nc2c(C)n[nH]c2C)cc1 | -45% (inactive)
COc1c(F)cc(NS(=O)(=O)N(C)Cc2ccccc2)cc1F | 31.6% (inactive)
S=C(NC1Cc2ccccc2C1)N1CCCC1 | 14.2% (inactive)
CNS(=O)(=O)c1ccc2c(c1)CCN2C(=O)c1ccc(F)cc1F | 32% (inactive)
CC(c1ccccc1)N1CCN(c2ccc([N+](=O)[O-])cc2)CC1 (stereo not given) | 56.5% (active)
Nc1ccc(Oc2ccc(Br)cc2)cc1 | 39.8% (inactive)
O=C(Nc1cccc(-c2cccc(Cl)c2)c1)C1CCN(C(=O)C2CCOC2)CC1 (stereo not given) | 71% (active)

Structure (SMILES) | inhibition
O=C(CCl)N1CCSC1c1ccccc1F (stereo not given) | 99.6% (active)
O=C(CCl)N1CCN(c2ccccc2F)CC1 | 97.1% (active)
CN(Cc1ccc(Br)s1)Cn1ncc2c([nH]c3ccccc32)c1=O | -13.5% (inactive)
O=C(O)c1cnc(/C=C/c2cc(Cl)c3c(c2)OCCCO3)s1 | 85.9% (active)
COc1ccc(-c2cc(NC(=O)C3CC3)ccc2OC)cc1 | 93.7% (active)
N#Cc1nc(COc2ccc(Cl)cc2)oc1N1CCCC1 | 92.6% (active)
N#Cc1cccc(CSc2n[nH]c(=O)n2C2CC2)c1 | 3.74% (inactive)
O=C(NNc1ccc(Cl)c(Cl)c1)c1ccc(NC(=O)C2CC2)cc1 | 96.5% (active)
Cc1c(CN2CCCC(CNC(=O)c3cccs3)C2)[nH]c2ccc(Cl)cc12 (stereo not given) | 78.8% (active)
CN(Cc1nc(-c2cccc(Cl)c2)no1)C1CCCCC1 | 74.3% (active)
FC(F)Oc1ccc(NC(=S)Nc2cccnc2)cc1Cl | 92.8% (active)
CCN1CCc2nc3ccccc3c(C(=O)NCc3ccc(OC)cc3)c2C1 | -11% (inactive)
O=C(O)c1cccc(=O)n1CCOc1ccccc1Cl | 53.1% (active)
N#Cc1ccc(CSc2nnc(-c3ccccc3)o2)cc1 | -28.8% (inactive)
Clc1cccc(-c2csc(NC3CC3)n2)c1 | 44.2% (inactive)
O=C(Nc1ccccc1)Nc1ccc(Cl)c(Cl)c1 | 95.9% (active)
S=c1[nH]cnc2sc3c(c12)CCCC3 | 93.9% (active)
COc1cccc(C2Oc3ccccc3C3CC(c4ccc5c(c4)OCCO5)=NN32)c1 (stereo not given) | 103% (active)
Cc1cc(NC(=O)Cn2cnc3c(nnn3-c3cccc(F)c3)c2=O)no1 | 87.4% (active)
COC(=O)c1ccc(-c2noc(CN3CCCN(C(=O)c4ccco4)CC3)n2)cc1 | 84.3% (active)
CC(C)Cc1noc(-c2ccc(-c3ccc(O)cc3)nc2)n1 | 23.2% (inactive)
O=C1CCCCC1Sc1nnc(Nc2ccccc2)s1 (stereo not given) | 6.48% (inactive)
Brc1ccc(CSc2nnc(-c3ccc4c(c3)OCO4)o2)cc1 | 59.2% (active)
COc1cc(/C=C/C(=O)O)ccc1O | 37.7% (inactive)
CC(Cc1n[nH]c(=S)o1)c1ccccc1 (stereo not given) | 36.9% (inactive)
CC(C)NC(=O)NC(=O)COC(=O)C1CC1 | 23.7% (inactive)
c1ccc(-c2nc(SC(c3ccccc3)c3ccccc3)n[nH]2)cc1 | 22.5% (inactive)

Structure (SMILES) | inhibition
Cc1ccc(NC(=O)CSc2nc(CC(=O)NCCC3=CCCCC3)cs2)cc1 | 81.6% (active)
O=C(Nc1ccc(Oc2ccccc2F)cc1)C1CCN(Cc2cccc3c2OCO3)CC1 | 93.3% (active)
O=C(O)C1C2C=CC(C2)C1C(=O)Nc1nc(-c2ccc(Cl)s2)cs1 (stereo not given) | 35.5% (inactive)
Cc1cc(NC(=O)c2ccc(-c3ccccc3)cc2)n(-c2nc(C)c(C)c(=O)[nH]2)n1 | 100% (active)
CCCc1ccc(-c2ccc(NC(=O)C3COCCO3)cc2)cc1 (stereo not given) | 72.3% (active)
CCCOc1ccc(C=C2SC(=S)NC2=O)cc1 | 86.5% (active)
Cc1cc(S(=O)(=O)NC2CCCCC2C)ccc1Cl (stereo not given) | 14.4% (inactive)
Cc1cc(OCc2nc(C(=O)NCC(C)C)cs2)ccc1Cl | 8.24% (inactive)
Cc1nn(C)c(Cl)c1CNc1ccccc1 | 5.19% (inactive)
Cc1ccc(C=NNC(=S)NC2CCCCC2)o1 | 101% (active)
Cc1cc([N+](=O)[O-])cc(C(C)(C)C)c1O | 101% (active)
O=C(c1cc(Br)c[nH]1)N1CCC(Nc2ccc(F)cc2)CC1 | 1.55% (inactive)
Cc1ncsc1C(=O)Nc1scc(C2CCCCC2)c1C(N)=O | 24.3% (inactive)
CCCCCCOc1ccc(C=C2SC(=O)NC2=O)cc1 | 84.7% (active)
Cc1ccc(C)n1-n1c(C)nc2scc(-c3cccs3)c2c1=O | 27.9% (inactive)
O=c1[nH]c(=S)ccn1-c1nc(-c2ccccc2)sc1-c1ccccc1 | 21.2% (inactive)
CC(NC(=O)c1cncc(Br)c1)c1ccc(Cl)cc1 (stereo not given) | 86.8% (active)
CCOC(=O)C(CC)Sc1ncnc2c1nnn2-c1ccc(F)cc1 (stereo not given) | 36.5% (inactive)
O=C(CCc1cccs1)N1CCOC(CCCc2ccccc2)C1 (stereo not given) | 34.9% (inactive)
Cc1cccc(COc2ccc3c(C4CC4)noc3n2)c1 | 56% (active)
COc1ccc(NC(=O)Nc2cccc(-c3ccc(N4CCCC4)nn3)c2)cc1 | 66.1% (active)
COc1ccc(CNc2ccc([N+](=O)[O-])cc2)cc1 | 4.07% (inactive)
O=S(=O)(NCc1ccc(F)cc1)c1ccc2c(c1)CCCC2 | 89.6% (active)
CCCCCNC(=O)C1CCN(C(=O)c2oc3ccc(Cl)cc3c2C)CC1 | 29.4% (inactive)
O=C(Nc1ccc(Oc2ccccc2F)cc1)C1CCN(CCCn2cccn2)CC1 | 86.6% (active)
CCc1c(C)c(C#N)c2[nH]c3ccccc3n2c1=S | 40.8% (inactive)
CCOc1ccc(OCCCCOc2ccc(F)cc2)cc1 | 8.32% (inactive)

Structure (SMILES) | inhibition
CCN=c1scc(-c2ccc(F)cc2)n1N=Cc1ccc2c(c1)OCCO2 | 4% (inactive)
CC1CC1C(=O)NCc1ccc(Oc2ccc(F)cc2)cc1 (stereo not given) | -11.6% (inactive)
Cc1cc(C)c(S(=O)(=O)NC(C)c2ccccc2)c(C)c1 (stereo not given) | 9.74% (inactive)
Clc1ccc(-c2noc(COc3ccc4c(c3)OCO4)n2)cc1 | 18.1% (inactive)
CCCc1cc(=O)[nH]c(-n2nc(C)cc2NC(=O)CC(c2ccccc2)c2ccccc2)n1 | 101% (active)
Cc1ccc(-c2nnc(SCC(=O)NC(C)C(C)C)o2)cc1 (stereo not given) | 87.3% (active)
CCCOc1ccc(C2c3c(oc4ccc(C)cc4c3=O)C(=O)N2c2nccs2)cc1 (stereo not given) | -18.8% (inactive)
CCOC(=O)c1ccc(N=Cc2c(O)[nH]c(=O)[nH]c2=O)cc1 | 73.1% (active)
CCOC(=O)CSc1nnc(CSc2cc(C)nc(N3CCCC3)n2)o1 | 93.2% (active)
O=C(N=C1N=C2C=CC(Br)=CN2Cc2ccccc21)c1ccccn1 | 10.5% (inactive)
CCCCC(CC)COCCCNC(=O)c1ccc(-c2ccc3c(c2)OCO3)s1 (stereo not given) | 89.3% (active)
O=C(CC[N+](=O)[O-])OC[C@H]1O[C@@H](O)[C@H](OC(=O)CC[N+](=O)[O-])[C@@H](OC(=O)CC[N+](=O)[O-])[C@@H]1OC(=O)CC[N+](=O)[O-] | 82.8% (active)
C=CCNCC(=O)N(Cc1ccccc1)Cc1ccc(C)s1 | 21.1% (inactive)
CN1CCN(C(=O)c2cc(COc3cncc(Cl)c3)on2)CC1c1ccccc1 (stereo not given) | 88% (active)
COc1ccc(CSc2nnc(SCC(=O)N3CCCCCC3)s2)cc1 | 26.9% (inactive)
CN(CC(=O)Nc1ccc(Cl)cc1Cl)Cc1ccsc1 | 34.7% (inactive)
CN(C)c1ccc(-c2nc(-c3cc4c5c(c3)CC(=O)N5CCC4)cs2)cc1 | -34.5% (inactive)
NC(=O)C1CCN(C(=O)c2ccc(-c3cccc(Cl)c3Cl)o2)CC1 | 57.6% (active)
CCCCOc1c(I)cc(CNCCN(C)C)cc1OCC | -1.94% (inactive)
CCCc1cc(NCc2cccnc2)n2ncc(-c3ccccc3)c2n1 | 13.7% (inactive)
Fc1ccc(Nc2nc3cc(Cl)ccc3o2)cc1Cl | -2.2% (inactive)
Cc1ccc(-c2nc(CN3CCOC(c4ccccc4)C3)cs2)o1 (stereo not given) | 29.6% (inactive)
CNC(=O)Cc1noc(-c2cc3c(s2)CCCCCC3)n1 | 43.5% (inactive)
COc1cc(C(C)=O)ccc1Oc1cnccn1 | 3.02% (inactive)
